The values that follow come from PubChem BioAssay AID624298 (National Center for Advancing Translational Sciences (NCATS), 2012).

Records with an inconclusive call do not appear. Entries that show only a call come without a potency. Activity calls are given as the source filed them. Calls follow the shape of the dose curve; as a rule, active = well fitted activation curve with a large enough effect; inconclusive = small, poorly fitted or top-dose-only effect; inactive = no such curve, though single readings can be large or run the other way.
Potency is read from the fitted curve at half-maximal effect.

The test can be described thus: Activators of T cell receptors: Hit Validation. The settings on record: primary human leukocytes, cytokine release by HTRF, 48 h, TCR-stimulated with anti-CD3 beads; series mostly up to 46.1 µM. The text has this: Normally activation of naive T cells requires two signals. 1. A signal through the T cell receptor (TCR) which provides antigen specificity to the response. 2. Signals through co-stimulatory molecules, which are necessary for proliferation, survival and cytokine production. In the absence of co-stimulatory signals T cells are not effectively activated, and may even be rendered anergic or unresponsive to subsequent signaling. This lack of costimulation has been shown in multiple model systems to be a major factor in the limited strength and effectiveness of anti-tumor T cell responses. The goal of this project is to identify small molecule compounds that will stimulate T cell activation in the presence of TCR signaling but in the absence of co-stimulatory signals, thereby allowing activation of naive T cells in the absence of co-stimulation. Identification of such compounds would have clear experimental and clinical applications in instances where desirable antigen-specific immune responses are not generated due to a lack of co-stimulation, for example in the generation of anti-tumor responses.
In collaboration between the National Cancer Institute and NIH Chemical Genomics Center, a high-throughput amenable screen was developed to discover small molecules that co-stimulate and activate human T cell receptors. The screen will be carried out using a novel homogeneous time resolved fluorescence energy transfer (HTRF) assay to measure production of the cytokine IL-2 by activated T cells and will be tested against the NIH Molecular Libraries Small Molecule Repository (MLSMR). This is the same assay tested against the hits identified in the primary screen.
NIH Chemical Genomics Center [NCGC]
NIH Molecular Libraries Probe Centers Network [MLPCN]
Assay Submitter (PI): Richard Hodes, National Cancer Institute, NIH
Primary human leukocytes are incubated with a-CD3 beads and compounds for 48 hr. The amount of secreted IL-2 is then assayed with a HTRF IL-2 kit. The presence of IL-2 cytokine captures the detection reagents and brings the a-IL-2-K and a-IL-2-d2 into close proximity. Upon excitation with 320nm light, the europium cryptate is capable of transferring energy to acceptor molecules within close proximity, resulting in acceptor molecule emission at 665nm.
Regarding `COc1ccc(OC)c(NC(=O)CSc2nc3[nH]c(=O)cc(O)c3s2)c1`, the Potency result is “inactive”.

Take `CCOc1cc(/C=N/NC(=S)Nc2ccccc2C(F)(F)F)ccc1OCC(=O)N1CCOCC1`: the Potency result is “inactive”.

As for `Cc1nn(Cc2ccccc2)c(C)c1C(=O)N1CCN(S(=O)(=O)/C=C/c2ccccc2)CC1`, the Potency result was “inactive”.

Take `CC[n+]1ccc(/C=C/c2ccc(N(C)C)cc2)c2ccccc21`: the Potency was 4.45 µM (active).

Consider `CC1CCN(CCNC(=O)C2CCN(S(=O)(=O)c3cccc4nsnc34)CC2)CC1`, for which the Potency entry was “inactive”.

Regarding `Cc1onc(-c2c(F)cccc2Cl)c1C(=O)Nc1sc2c(c1C(N)=O)CCC2`, the Potency entry was “inactive”.

`COc1ccccc1N1CCN(CCCC(=O)c2ccc(F)cc2)CC1`: the Potency entry was “inactive”.

As for `O=S(=O)(Nc1cc(Cl)ccc1-n1cncn1)c1ccc(F)cc1`, the Potency result is “inactive”.

Take `Cc1ccc(S(=O)(=O)NC23CC4CC(CC(C4)C2)C3)cc1`: the Potency result is “inactive”.

With `O=C(CCCN=C1NS(=O)(=O)c2ccccc21)Nc1ccc(Cl)cc1`, the Potency entry was “inactive”.

As to `COc1ccc(S(=O)(=O)N2CCN(C(=O)CCc3c[nH]c4ccccc34)CC2)cc1`, the Potency result was “inactive”.

For the compound `Cc1ccc(C(=O)OCC(=O)NCc2ccco2)cc1C`, the Potency result is “inactive”.

As to `O=C(O)c1ccc(OS(=O)(=O)c2cccc(C(F)(F)F)c2)cc1`, the Potency result was “inactive”.

As to `Oc1ccccc1CN1CCCC(N2CCN(c3cccc(C(F)(F)F)c3)CC2)C1` (stereo not given), the Potency entry is “inactive”.

As to `O=C1C=C(NCCc2ccccc2)C2(CCCCC2)O1`, the Potency result was “inactive”.

Turning to `CN(C)c1ccc(N/C(N)=N/c2nc(C(F)(F)F)cc(C(F)(F)F)n2)cc1`, the Potency entry is “inactive”.

As for `Cc1ccc(NC2=CC(=O)C(=O)c3ccccc32)c(C)c1`, the Potency entry was “inactive”.

Regarding `O=C(Nc1nnc(-c2ccccc2)s1)c1cccc(S(=O)(=O)N2CCOCC2)c1`, the Potency result was “inactive”.

Consider `Cc1cc(C)c(-c2csc(NC(=O)C3=NN(c4ccccc4)C(=O)CC3)n2)c(C)c1`, for which the Potency result is “inactive”.

Turning to `CC(C)CSc1nc2c(c(=O)[nH]c(=O)n2C)n1CC(O)COc1cccc2ccccc12` (stereo not given), the Potency result is “inactive”.

`N#Cc1ccc(CN2CCN(C(=O)c3cc(Cl)c4c(c3)OCCO4)CC2)cc1`: the Potency entry was “inactive”.

In the case of `Cc1ccc(C(=O)NNC(=O)COC(=O)COc2ccccc2C#N)cc1`, the Potency entry is “inactive”.

Take `COc1cccc(-n2c(SCC(=O)NC3CCS(=O)(=O)C3)nc3ccccc3c2=O)c1` (stereo not given): the Potency result is “inactive”.

Take `COc1ccccc1CNC(=O)CSc1ccc(Br)cc1`: the Potency result is “inactive”.

`CCC(=O)N1CCN(c2ccc(NC(=O)c3ccc([N+](=O)[O-])o3)cc2)CC1`: the Potency entry was “inactive”.

Regarding `COc1ccc(N(C)S(=O)(=O)c2cccc(C(=O)N3CCN(Cc4ccc5c(c4)OCO5)CC3)c2)cc1`, the Potency entry was “inactive”.

For `CN(CC(=O)Nc1ccc(N2CCOCC2)cc1)C(=O)c1ccc(CS(C)(=O)=O)cc1`, the Potency result is “inactive”.

`CC(=O)NS(=O)(=O)c1ccc(NC(=S)NC(=O)COc2ccccc2C)cc1`: the Potency was 14.1 µM (active).

On to `O=C(COC(=O)C1CCN(c2ccc(C(F)(F)F)cn2)CC1)NCc1ccccc1`, for which the Potency entry was “inactive”.

On to `COc1cc2c(cc1O)CCN(C(=O)CSc1nncn1C)[C@@H]2C`, for which the Potency result is “inactive”.

`CCN(CC)CC(=O)c1c(N)n(Cc2ccccc2)c(=O)n(C)c1=O`: the Potency result is “inactive”.

As for `CN(CC(=O)NCC(=O)Nc1ccc(F)cc1)C1CCS(=O)(=O)C1` (stereo not given), the Potency entry is “inactive”.

On to `CN(C)CCCN1c2ccccc2Sc2ccc(Cl)cc21`, for which the Potency result is “inactive”.

On to `COc1cc(/C=C/C(=O)OCc2csc(CC(=O)Nc3ccc(C)cc3)n2)ccc1OCC#N`, for which the Potency result is “inactive”.

With `O=C(COC(=O)/C=C/c1cccc(Br)c1)Nc1cccc(S(=O)(=O)NC2=NCCC2)c1`, the Potency result was “inactive”.

With `CCOc1ccc(C(=O)N(CN2CCCC2=O)c2cccc(Cl)c2)cc1`, the Potency result is “inactive”.

Regarding `CC(C)NS(=O)(=O)c1ccc(NC(=O)C(C)OC(=O)C2CCC2)cc1` (stereo not given), the Potency entry is “inactive”.

`COc1ccc(NC(=O)C(c2ccccn2)N(C(C)=O)c2ccc(C)cc2)cc1` (stereo not given): the Potency entry is “inactive”.

Regarding `COc1cc(C(=O)OCCCN2CCCN(CCCOC(=O)c3cc(OC)c(OC)c(OC)c3)CC2)cc(OC)c1OC`, the Potency entry is “inactive”.

For the compound `CC(=O)c1cccc(S(=O)(=O)N2CCC(C(=O)Nc3cccc(C(=O)NC4CC4)c3)CC2)c1`, the Potency result is “inactive”.
